Consider 16 compounds from PubChem BioAssay.

The source made the active and inactive calls.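 Rule for the calls, unless noted: active = compounds killing one labelled cell type while sparing the other, by normalised counts and ratio limits, not self-fluorescent; inactive = the rest.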

The target of test [1] is 6-phosphogluconate dehydrogenase, decarboxylating (Homo sapiens) (UniProt P52209). Nature of the test: inhibition of human phosphogluconate dehydrogenase – biochemical, recombinant enzyme, NADPH absorbance, primary screen (AID 1159550;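 active = at least 20% inhibition of 6-phosphogluconate dehydrogenase activity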). The settings on record: recombinant 6PGD, NADPH absorbance 341 nm; at 10 µM; stronger effect = higher value.
Test [2] is described as follows: EMT-state selective cytotoxicity in co-culture – imaging, PC-3E GFP, TEM4-18 mCherry, primary screen (AID 1345086).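 For all read-outs here: cells exposed to compound for 72 h before imaging.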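 For red/green cell ratio (normalised): normalised mesenchymal count divided by normalised epithelial count so high means epithelial killing.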 The settings on record: PC-3E GFP / TEM4-18 mCherry co-culture, imaging cell counts, at 1 µM; for red/green cell ratio (normalised): actives lie on both sides, counts scaled to control wells, 1 = unselective.
In test [3] the target is Mitogen-activated protein kinase 7 (Homo sapiens) (UniProt Q13164). Nature of the test: Gal4-ERK5 driven luciferase induction – cell-based, HTS, primary screen (AID 1508626;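 active = luciferase signal above three times the same-plate solvent-only control wells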;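 note: luciferase driven by Gal4-ERK5 fusion binding five Gal4 sites before minimal TATA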). The settings on record: HeLa Gal4-ERK5 transactivation, 18 h, at 5 µM, stronger effect = higher value.
Setting [4] is: measured here: epithelial PC-3E GFP cell survival.
The mark [5] stands for this setting: measured here: mesenchymal TEM4-18 mCherry cell survival.

Sequence of Mitogen-activated protein kinase 7 (Homo sapiens) (Q13164 whole entry, looked up, the tested form may be a part): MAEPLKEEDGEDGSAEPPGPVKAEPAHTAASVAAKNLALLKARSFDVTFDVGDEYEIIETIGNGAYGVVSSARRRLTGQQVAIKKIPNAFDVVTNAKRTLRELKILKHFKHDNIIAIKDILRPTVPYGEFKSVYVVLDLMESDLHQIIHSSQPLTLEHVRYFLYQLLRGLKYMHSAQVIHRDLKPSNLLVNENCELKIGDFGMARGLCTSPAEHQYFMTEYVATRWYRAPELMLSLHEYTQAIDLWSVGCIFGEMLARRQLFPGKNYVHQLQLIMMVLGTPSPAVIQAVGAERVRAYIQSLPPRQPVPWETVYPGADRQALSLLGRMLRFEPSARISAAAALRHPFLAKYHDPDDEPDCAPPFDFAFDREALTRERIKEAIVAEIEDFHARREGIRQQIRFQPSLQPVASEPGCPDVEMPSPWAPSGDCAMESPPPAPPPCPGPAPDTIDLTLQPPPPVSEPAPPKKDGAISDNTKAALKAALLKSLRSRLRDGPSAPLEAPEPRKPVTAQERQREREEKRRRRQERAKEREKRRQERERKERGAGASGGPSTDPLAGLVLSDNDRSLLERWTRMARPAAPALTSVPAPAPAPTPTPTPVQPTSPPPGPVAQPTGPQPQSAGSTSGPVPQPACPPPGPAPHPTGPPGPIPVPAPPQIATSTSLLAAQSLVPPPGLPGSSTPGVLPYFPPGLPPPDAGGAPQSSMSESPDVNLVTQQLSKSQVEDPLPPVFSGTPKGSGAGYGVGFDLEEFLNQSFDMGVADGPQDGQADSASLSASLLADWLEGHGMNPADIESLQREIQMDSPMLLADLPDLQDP
Sequence of 6-phosphogluconate dehydrogenase, decarboxylating (Homo sapiens) (P52209 whole entry, looked up): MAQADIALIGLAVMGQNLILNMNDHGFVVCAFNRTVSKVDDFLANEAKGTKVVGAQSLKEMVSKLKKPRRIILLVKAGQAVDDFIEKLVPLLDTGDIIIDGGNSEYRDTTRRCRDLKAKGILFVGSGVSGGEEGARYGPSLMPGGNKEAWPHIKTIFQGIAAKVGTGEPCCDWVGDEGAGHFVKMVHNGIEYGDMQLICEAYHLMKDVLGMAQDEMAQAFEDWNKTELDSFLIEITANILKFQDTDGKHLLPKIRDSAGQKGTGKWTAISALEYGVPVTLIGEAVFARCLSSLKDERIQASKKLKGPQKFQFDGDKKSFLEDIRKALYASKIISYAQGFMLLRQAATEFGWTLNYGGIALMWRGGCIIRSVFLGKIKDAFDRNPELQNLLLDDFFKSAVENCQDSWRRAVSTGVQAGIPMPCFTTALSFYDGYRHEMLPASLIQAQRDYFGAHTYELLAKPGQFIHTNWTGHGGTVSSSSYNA

In the case of `C=CCCCCCCCCCCCC(O)CC(O)COC(C)=O` (stereo not given) (tested in a mixture with another compound), in test [1], the inhibition was 4.12% (inactive). Moreover, the red/green cell ratio (normalised) in test [2] was 0.92 (inactive). Further, the normalised cell number was determined as 1 in test [2] (setting [4]) and 0.92 in test [2] (setting [5]). Further, the luciferase signal in test [3] was 36 AU (inactive).

`CC(=O)c1c(O)cc(O)cc1O`: in test [1], the inhibition was -5.07% (inactive). The red/green cell ratio (normalised) in test [2] was 1.24 (inactive). Also, the normalised cell number in test [2] (setting [4]) was 0.74; in test [2] (setting [5]) it was 0.92. Besides, the luciferase signal in test [3] was 44 AU (inactive).

For the compound `Cc1cc(O)c(C)c(O)c1C(=O)O`, the inhibition in test [1] was -9.88% (inactive). Also, the red/green cell ratio (normalised) in test [2] is 0.88 (inactive). Moreover, the normalised cell number in test [2] (setting [4]) is 1.09; in test [2] (setting [5]), 0.97. Moreover, in test [3], the luciferase signal is 72 AU (inactive).

As to `COc1ccc2c(c1)OC[C@@H](Cc1ccc(OC)c(OC)c1)[C@@H]2O`, the inhibition in test [1] is 11.8% (inactive). Further, the red/green cell ratio (normalised) in test [2] was 0.93 (inactive). Besides, the normalised cell number is 0.92 in test [2] (setting [4]) and 0.85 in test [2] (setting [5]). For the same compound, the luciferase signal in test [3] is 68 AU (inactive).

For the compound `CC(C)=CC1C(CO)C1(C)C` (stereo not given), the inhibition in test [1] is 2.26% (inactive). Further, in test [2], the red/green cell ratio (normalised) was 0.97 (inactive). The normalised cell number in test [2] (setting [4]) was 0.97; in test [2] (setting [5]), 0.94. The luciferase signal in test [3] is 68 AU (inactive).

In the case of `COc1ccc(C(=O)/C=C/c2ccccc2)cc1`, the inhibition in test [1] is 8.83% (inactive). For the same compound, the red/green cell ratio (normalised) in test [2] was 1.17 (inactive). Moreover, the figures for the normalised cell number in test [2] (setting [4]) and in test [2] (setting [5]) were 0.89 and 1.04, respectively. Besides, the luciferase signal in test [3] is 88 AU (inactive).

Consider `CCOc1ccc(C(=O)c2ccc(O)c(O)c2O)cc1`, for which, in test [1], the inhibition was -12.8% (inactive). In addition, the red/green cell ratio (normalised) in test [2] is 0.88 (inactive). Besides, the values for the normalised cell number in test [2] (setting [4]) and in test [2] (setting [5]) were 0.99 and 0.87, respectively. Besides, the luciferase signal in test [3] was 104 AU (inactive).

Turning to `COc1cc(O)c(C(C)=O)c(OC)c1`, the inhibition in test [1] is 0.271% (inactive). In test [2], the red/green cell ratio (normalised) is 0.74 (inactive). In addition, the normalised cell number is 1.02 in test [2] (setting [4]) and 0.75 in test [2] (setting [5]). Moreover, the luciferase signal in test [3] was 8 AU (inactive).

For the compound `Cc1cc(O)cc(=O)o1`, the inhibition in test [1] is 18.1% (inactive). Moreover, the red/green cell ratio (normalised) in test [2] is 0.97 (inactive). The normalised cell number was found to be 1.03 in test [2] (setting [4]) and 1.01 in test [2] (setting [5]). In test [3], the luciferase signal was 52 AU (inactive).

As to `COc1ccc2c(c1)OCc1c-2oc2cc(OC)ccc12`, in test [1], the inhibition was 2.98% (inactive). Moreover, the red/green cell ratio (normalised) in test [2] is 0.82 (inactive). Also, the figures for the normalised cell number in test [2] (setting [4]) and in test [2] (setting [5]) were 1.14 and 0.93, respectively. Further, the luciferase signal in test [3] is 96 AU (inactive).

Turning to `Nc1ccccc1C(=O)CC(N)C(=O)O` (stereo not given), the inhibition in test [1] is -2.44% (inactive). Besides, in test [2], the red/green cell ratio (normalised) was 1.23 (inactive). Moreover, the values for the normalised cell number in test [2] (setting [4]) and in test [2] (setting [5]) were 0.56 and 0.69, respectively. Moreover, the luciferase signal in test [3] was 68 AU (inactive).

Turning to `COC(=O)c1c(C)c2c(c(C)c1O)OC(=O)c1c(C)c(Cl)c(O)c(Cl)c1O2`, the inhibition in test [1] is 11.2% (inactive). Further, in test [2], the red/green cell ratio (normalised) was 0.9 (inactive). In addition, the figures for the normalised cell number in test [2] (setting [4]) and in test [2] (setting [5]) were 1.03 and 0.93, respectively. Moreover, the luciferase signal in test [3] was 128 AU (inactive).

For `COc1c2c(cc3occ(-c4ccc5c(c4)OCO5)c(=O)c13)OC(C)(C)C=C2`, the inhibition in test [1] is -0.247% (inactive). For the same compound, the red/green cell ratio (normalised) in test [2] is 0.95 (inactive). For the same compound, the normalised cell number in test [2] (setting [4]) was determined as 1.19; in test [2] (setting [5]), 1.14. Moreover, the luciferase signal in test [3] was 60 AU (inactive).

`CC(=O)O[C@H]1C[C@@H](OC(C)=O)C(C)(C)C2C[C@@H](OC(C)=O)[C@@]3(C)C4=CC(=O)O[C@@H](c5ccoc5)[C@]4(C)CCC3[C@]21C` (stereo not given in full): the inhibition in test [1] is 0.0743% (inactive). For the same compound, the red/green cell ratio (normalised) in test [2] was 1.01 (inactive). Further, the normalised cell number in test [2] (setting [4]) is 1; in test [2] (setting [5]), 1.01. Besides, the luciferase signal in test [3] is 16 AU (inactive).

In the case of `CC(C)[C@@H]1CC[C@@H](C)CC1=O`, the inhibition in test [1] is 15.9% (inactive). Further, the red/green cell ratio (normalised) in test [2] was 0.93 (inactive). Besides, the values for the normalised cell number in test [2] (setting [4]) and in test [2] (setting [5]) were 1.16 and 1.08, respectively. Moreover, the luciferase signal in test [3] is 52 AU (inactive).

In the case of `COC(=O)c1c(C)cc(OC(=O)c2c(C)cc(O)c(C=O)c2O)c(C)c1O`, the inhibition in test [1] is 1.13% (inactive). The red/green cell ratio (normalised) in test [2] was 0.78 (inactive). In addition, the values for the normalised cell number in test [2] (setting [4]) and in test [2] (setting [5]) were 1.24 and 0.97, respectively. For the same compound, the luciferase signal in test [3] was 12 AU (inactive).

In general, inhibition refers to the drop in the measured response relative to a control, in per cent.
